This note sets out measurements from PubChem BioAssay.

Test [1] deals with Tumor necrosis factor receptor superfamily member 10B (Homo sapiens) (UniProt O14763). In words: viability loss of caspase-8 NB7 cells with TRAIL – with/without TRAIL, luminescence panel, confirmation (AID 651596). The note with it: NB7 neuroblastoma + caspase-8, TRAIL sensitization, NB7 Caspase-8, with TRAIL, mean of runs, at 10 µM, stronger effect = higher value.
Experiment in test [2]: as above
The settings on record: NB7 neuroblastoma + caspase-8, without TRAIL, NB7 Caspase-8, without TRAIL, mean of runs, at 10 µM.

Chain of Tumor necrosis factor receptor superfamily member 10B (Homo sapiens) (O14763 whole entry, looked up): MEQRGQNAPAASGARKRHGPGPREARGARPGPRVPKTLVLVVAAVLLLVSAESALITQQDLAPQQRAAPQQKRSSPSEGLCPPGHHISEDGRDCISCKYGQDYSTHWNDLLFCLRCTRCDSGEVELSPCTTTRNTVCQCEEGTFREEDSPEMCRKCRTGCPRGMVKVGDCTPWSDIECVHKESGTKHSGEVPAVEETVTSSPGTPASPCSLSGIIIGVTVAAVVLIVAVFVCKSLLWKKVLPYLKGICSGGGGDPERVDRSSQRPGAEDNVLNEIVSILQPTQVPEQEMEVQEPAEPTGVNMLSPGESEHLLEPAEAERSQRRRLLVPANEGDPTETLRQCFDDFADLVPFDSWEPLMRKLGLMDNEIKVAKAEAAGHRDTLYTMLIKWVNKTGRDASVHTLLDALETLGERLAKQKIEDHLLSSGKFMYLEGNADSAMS

In the case of `CC(C)(C)OC(=O)NCc1ccc(CNC(=O)c2[nH]cnc2C(=O)Nc2ccccc2F)cc1`, the figures for the activity in test [1] and in test [2] were 43.6% and 34.9%, respectively.
For `O=C(Nc1ccc2c(c1)OCCO2)c1ccc(Br)s1`, the activity in test [1] was found to be 74.3%; in test [2], 66.8%.
Regarding `CCCCCCC[N+](CC)(CC)CCCCc1ccc(Cl)cc1`, the activity in test [1] amounted to 43.9%; in test [2], 47.1%.
For `COc1cc(SC#N)ccc1N=Cc1c(C)[nH]n(-c2ccc(C)c(C)c2)c1=O`, the activity stood at 93% in test [1] and 97.7% in test [2].
Regarding `Cc1ccc(C(=O)Nc2ccc3c(c2)OCCO3)c(Cl)c1`, the activity in test [1] was 92.3%; in test [2], 90.8%.
On the same counts, the results for `Cc1ccc(C(=O)N/C(=C\c2ccc(-c3ccccc3[N+](=O)[O-])o2)C(=O)NCCCN2CCOCC2)cc1` are 24.6% and 48.9%.
For the compound `Cc1ccc(C(=O)n2c(N)nc3ccccc32)cc1`, the activity in test [1] was 98.3%; in test [2], 98.4%.
Take `c1ccc(/N=C2\N=C(Nc3ccccn3)c3ccccc32)nc1`: the results for the activity in test [1] and in test [2] were 40% and 48.8%, respectively.
In the case of `COC(=O)c1ccc2c(c1)C(C)(C)C(/C=C/c1ccc(O)cc1)=[N+]2C`, the results for the activity in test [1] and in test [2] were 43.9% and 76.1%, respectively.
Regarding `Cc1ccc(-c2cc(C(=O)N/N=C/c3cccnc3)c3ccccc3n2)cc1C`, the activity worked out at 43.9% in test [1] and 35% in test [2].
`CN(C)c1cccc(C(=O)N/N=C/c2ccsc2)c1`: the activity in test [1] came out at 65%; in test [2], 40.4%.
On the same counts, the results for `C#CC(=O)N(c1cccc(OC)c1)C(C(=O)NC1CCCC1)c1cccs1` (stereo not given) are 99.4% and 99.5%.
On the same counts, the results for `COc1cc2sc3ccc(C#CC4(O)CCCCC4)cc3c(=O)c2cc1OC` are 71.4% and 71.4%.
As to `CC(=O)Nc1nc2ccccc2n1CCOc1ccccc1`, the activity in test [1] stood at 45.6%; in test [2] it was 49.5%.
On the same counts, the results for `O=C(Nc1ccccc1)c1cn2ccccc2n1` are 54.9% and 55.7%.
In the same order, the values of `CCC(=O)N1CCCc2cc(S(=O)(=O)N3CCN(c4ccccc4F)CC3)ccc21` are 17.2% and 1.9%.
As for `Cc1nc2nc(C)n(CCN3CCOCC3)c(=O)c2c(-c2cccc([N+](=O)[O-])c2)c1C(=O)CCCCCCCCCCN1CCC(c2ccccc2)(c2ccccc2)CC1`, the figures for the activity in test [1] and in test [2] were 92.6% and 89.9%, respectively.
Consider `CCCn1c(C)cc(C(=O)COC(=O)c2ccc[nH]c2=O)c1C`, for which the activity in test [1] is 49%; in test [2] it was 49.6%.
Regarding `COc1ccc(Cn2c(SCc3ccc(C)cc3)nc3cc(OC)c(OC)cc3c2=N)cc1Cl`, the figures for the activity in test [1] and in test [2] were 99% and 99.3%, respectively.
`Nc1nn2cc(-c3ccc(Br)cc3)nc2c2ccccc12`: the activity in test [1] was found to be 53.9%; in test [2], 47.2%.
Regarding `Cc1ccc(C(=O)Nc2ccc3ncccc3c2)cc1`, the activity in test [1] is 93.4%; in test [2], 92.9%.
As to `O=C(NC(=S)Nc1ccc(Br)cn1)c1cccs1`, the activity in test [1] was found to be 71.7%; in test [2], 73.2%.
Regarding `O=S(=O)(c1ccc2c(c1)C(=NO)c1cc(S(=O)(=O)N3CCCCC3)ccc1-2)N1CCCCC1`, the activity in test [1] is 98.8%; in test [2], 99.3%.
Regarding `OCC1OC(n2cnc3c(SCc4ccccc4)ncnc32)C(O)C1O` (stereo not given), the figures for the activity in test [1] and in test [2] were 59.9% and 67.1%, respectively.
For the compound `COc1ccc(CC(N)c2csc(NC(=O)Nc3cccc(C(F)(F)F)c3)n2)cc1` (stereo not given), the values for the activity in test [1] and in test [2] were 39.6% and 87%, respectively.
With `Clc1ncnc2c1oc1ccccc12`, the activity in test [1] came to 82.7%; in test [2], 60.4%.
On to `CCOc1ccc(C(=O)Nc2cc(C)ccn2)cc1`, for which the activity in test [1] was determined as 95.2%; in test [2], 96.3%.
On to `COc1ccccc1NC(=O)Nc1ccc2c(c1)nc(C)n2C`, for which the activity is 77% in test [1] and 73.8% in test [2].
In the same order, the values of `OCC1OC(n2cnc3c(NCc4ccco4)ncnc32)C(O)C1O` (stereo not given) are 46.1% and 54.3%.
`COC(=O)c1ccc2nc(-c3cccc(N)c3)cn2c1`: the activity in test [1] was 74.5%; in test [2], 67.8%.
In the case of `O=C(N/N=C/c1ccc([N+](=O)[O-])o1)c1cc(-c2ccc(-c3ccccc3)cc2)nc2ccccc12`, the results for the activity in test [1] and in test [2] were 85.8% and 89.3%, respectively.
`COc1ccccc1-c1cc2nc(-c3ccccc3)cc(N3CCN(C(=O)c4ccco4)CC3)n2n1`: the activity in test [1] turned out to be 81.9%; in test [2], 66%.
For the compound `COc1ccc(/C=C\c2nc(=O)c3ccccc3o2)cc1`, the activity in test [1] is 72%; in test [2], 69.6%.
On the same counts, the results for `O=S1(=O)N=C(Nc2nc3c(s2)CCCC3)c2ccccc21` are 75.7% and 81.4%.
In the case of `CC(=O)c1cc(F)ccc1OCC(=O)Nc1ccc2c(c1)OCO2`, the activity came to 72.3% in test [1] and 68.3% in test [2].
Take `CC(C)C[C@H](NC(=O)c1nc[nH]c1C(=O)N[C@@H](CCCCNC(=O)OC(C)(C)C)C(=O)OC(C)(C)C)C(=O)OC(C)(C)C`: the activity in test [1] is 84.7%; in test [2], 68.1%.
In the same order, the values of `N#Cc1ccc(C(=O)Nc2nc(-c3cccs3)c(C(=O)C(F)(F)F)s2)cc1` are 36.9% and 37%.
As to `CC(C)c1nnc(NC(=O)c2c(O)c3cccc4c3n(c2=O)CCC4)s1`, the activity in test [1] was found to be 43.6%; in test [2] it was 36.5%.
As for `O=C(Nc1ccc(-c2cn3ccccc3n2)cc1)c1cccs1`, the activity in test [1] came out at 76.2%; in test [2] it was 66.1%.
With `COc1ccc(-c2nc3ccccc3c(=O)[nH]2)cc1`, the activity worked out at 73.8% in test [1] and 77.5% in test [2].
For `Cc1cccc(/C(N)=N/OC(=O)c2ccc(Cl)cc2Cl)c1`, the activity was determined as 97.3% in test [1] and 91.8% in test [2].
On to `O=C(Nc1ccc2[nH]ccc2c1)c1ccccc1`, for which the figures for the activity in test [1] and in test [2] were 81.1% and 75.3%, respectively.
Regarding `O=C(c1ccccc1)n1c(=S)nc2ccccn21`, the values for the activity in test [1] and in test [2] were 86.2% and 85.5%, respectively.
Regarding `CN1CCN(C(=O)C2=NOC3(C2)C(=O)Nc2ccccc23)CC1` (stereo not given), the activity in test [1] was -0.15%; in test [2] it was 70.2%.
As for `Cc1nc(-c2ccc(NC(=O)c3cccs3)cc2)cs1`, the figures for the activity in test [1] and in test [2] were 83.1% and 83.7%, respectively.
